The values below come from PubChem BioAssay (NCATS).

Results filed as inconclusive are left out. Active and inactive are the calls of the source. Calls follow the shape of the dose curve; as a rule, active = well fitted curve in the direction sought with a large enough effect; inconclusive = small, poorly fitted or top-dose-only effect, or another doubt; inactive = no such curve, though single readings can be large; an effect the other way counts as inactive or inconclusive.

Test [1] in a line: P-glycoprotein substrates identified in KB-8-5-11 adenocarcinoma cell line, qHTS therapeutic library screen (AID 1346987). Also: nearly all actives have a fitted effect of over 65% in size. Also: potency is read from the fitted curve at half-maximal effect. In outline: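 Compounds are pinned in dose-response onto KB-8-5-11 cells (500 cells/well, colchicine-free medium) and left 72 h at 37 degree C. CellTiter-Glo luminescence then yields AC50 values.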
(In general: In qHTS, concentration-response curves come from the screen itself.)

Test [2] in a line: qHTS of pediatric cancer cell lines to identify multiple opportunities for drug repurposing: Primary screen for TC32 cells (AID 1347089). Also: nearly all actives have a fitted effect of over 60% in size. Also: potency is read from the fitted curve at half-maximal effect. An outline of the steps: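 A viability screen of TC32 cells was run over 48 h, with primary MIPE doses spanning 0.78 nM–46 µM and NPC doses 0.59 nM–46 µM. ATP luminescence (CellTiter-Glo) served as the read-out.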
Test [3] in a line: qHTS of pediatric cancer cell lines to identify multiple opportunities for drug repurposing: Primary screen for DAOY cells (AID 1347090). Also: nearly all actives have a fitted effect of over 55% in size. Also: potency is read from the fitted curve at half-maximal effect. In outline:
(§1)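 Eight- or eleven-point concentration series, 48 h treatment at 37 degrees C in growth media; readout CellTiter-Glo luminescence. Potency and efficacy were taken from the concentration-response curves.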

Test [4] can be described thus: qHTS of pediatric cancer cell lines to identify multiple opportunities for drug repurposing: Primary screen for SK-N-MC cells (AID 1347093). Also: potency is read from the fitted curve at half-maximal effect. In outline:
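Metabolically active cells were quantified by ATP-dependent luminescence (CellTiter-Glo, 15 min at room temperature) following 48 h treatment. Cells had been plated at 500-1,000 per well and settled for 5 h beforehand.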

Test [5] in a line: qHTS of pediatric cancer cell lines to identify multiple opportunities for drug repurposing: Primary screen for BT-37 cells (AID 1347094). Also: potency is read from the fitted curve at half-maximal effect. In outline: (§2)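 Quantitative HTS format: each compound titrated (MIPE 11 points from 0.78 nM, NPC 8 points from 0.59 nM) onto cells plated 5 hours earlier. After 48 h at 37 degrees C, CellTiter-Glo luminescence was recorded.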
Test [6] is described as follows: qHTS of pediatric cancer cell lines to identify multiple opportunities for drug repurposing: Primary screen for U-2 OS cells (AID 1347096). Also: nearly all actives have a fitted effect of over 50% in size. Also: potency is read from the fitted curve at half-maximal effect. In outline: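 Cells (500-1,000/well) in growth media were settled 5 h at 37 degrees C, then given compounds for 48 h. Viability was read as CellTiter-Glo luminescence. Primary runs used MIPE at 11 points (0.78 nM-46 µM) and NPC at 8 points (0.59 nM-46 µM); follow-ups used 11 points.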

Test [7] can be described thus: qHTS of pediatric cancer cell lines to identify multiple opportunities for drug repurposing: Primary screen for Saos-2 cells (AID 1347097). Also: nearly all actives have a fitted effect of over 40% in size. Also: potency is read from the fitted curve at half-maximal effect. An outline of the steps:
as §2

Test [8] in a line: qHTS of pediatric cancer cell lines to identify multiple opportunities for drug repurposing: Primary screen for SJ-GBM2 cells (AID 1347091). Also: potency is read from the fitted curve at half-maximal effect. In outline:
as §1

Test [9] can be described thus: qHTS of pediatric cancer cell lines to identify multiple opportunities for drug repurposing: Primary screen for A673 cells (AID 1347092). Also: nearly all actives have a fitted effect of over 45% in size. Also: potency is read from the fitted curve at half-maximal effect. An outline of the steps: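 Titration-based qHTS on A673 cells: MIPE compounds spanned 11 points (0.78 nM to 46 µM final), NPC compounds 8 points (0.59 nM to 46 µM final). Viability after 48 h was measured by ATP luminescence.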
The nature of test [10]: qHTS of pediatric cancer cell lines to identify multiple opportunities for drug repurposing: Primary screen for SK-N-SH cells (AID 1347098). Also: nearly all actives have a fitted effect of over 65% in size. Also: potency is read from the fitted curve at half-maximal effect. An outline of the steps:
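Cells (500-1,000/well) rested 5 h, then received compounds for 48 h; metabolically active cells were measured by CellTiter-Glo luminescence. Final concentrations spanned up to 46 µM (MIPE, 11-point) or 0.59 nM-46 µM (NPC, 8-point) in primary screens, 11-point in follow-ups.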

The nature of test [11]: qHTS of pediatric cancer cell lines to identify multiple opportunities for drug repurposing: Primary screen for NB-EBc1 cells (AID 1347095). Also: potency is read from the fitted curve at half-maximal effect. In outline: as §2
Test [12] is described as follows: NS1 protein of Zika virus - qHTS assay to identify small molecule inhibitors in human HEK 293 cells (AID 1347053). Also: series mostly up to about 46 µM; nearly all actives have a fitted effect of over 55% in size. An outline of the steps:
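In this cell-based screen, HEK 293 cultures received compound for one hour before Zika MR766 at MOI = 0.5. NS1 was quantified 24 hours later by TR-FRET, normalized to virus-free wells and infected wells.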

Turning to `CCCCCCCCCCCCCC(=O)N[C@H](CO)[C@H](O)c1ccc([N+](=O)[O-])cc1`, the Potency result in [1], in [2], in test [3] and in test [6] was “inactive” throughout. Besides, the results for the Potency in [4], in [5] and in [7] were 18.7 µM (active), 13.7 µM (active) and 18.7 µM (active), respectively.
As for `CCCCCCOC(=O)N=C(N)c1ccc(NCc2nc3cc(C(=O)N(CCC(=O)OCC)c4ccccn4)ccc3n2C)cc1`, the Potency result in test [1], in test [2], in test [6] and in test [10] was “inactive” each time. Further, the Potency is 18.7 µM (active) in [8] and 14.8 µM (active) in test [9].
Turning to `O=C(O)c1ccc(O)c2ncc(N3CCOCC3)cc12`, the Potency entry in test [1] was “inactive”. Moreover, the Potency is 18.7 µM (active) in test [4], 20.9 µM (active) in [11], 23.5 µM (active) in [7] and 30.4 µM (active) in [10].
As to `Cc1c(-c2cccc3c(CCCOc4cccc5ccccc45)c(C(=O)O)n(Cc4cccnc4)c23)c(COc2ccc(N3CCN([S+](=O)([O-])N(C)C)CC3)cc2)nn1C`, the Potency result in test [1], in test [2], in [6] and in test [10] was “inactive” throughout. For the same compound, the results for the Potency in test [9] and in test [4] were 23.5 µM (active) and 10.5 µM (active), respectively.
As to `C[C@@H]1CCO[C@H]2Cn3cc(C(=O)NCc4ccc(F)cc4F)c(=O)c(O)c3C(=O)N12`, the Potency result in test [1], in [2], in test [3], in test [9], in [4] and in [10] was “inactive” each time.
`COc1cc(N2CCN(C)CC2)ccc1Nc1nc(N)c(C(=O)c2c(Cl)cccc2Cl)s1`: the Potency result in test [12], in [2], in test [3], in test [8] and in test [7] was “inactive” throughout. In addition, the Potency in [9] is 18.7 µM (active); in test [4], 16.6 µM (active).
Regarding `FC(F)(F)c1ccc(C=Cc2nc(COc3ccc(CCCCn4ccnn4)cc3)co2)cc1`, the Potency result in test [1] and in test [6] was “inactive” each time. In addition, the Potency is 6.58 µM (active) in test [2]; 0.0187 µM (active) in test [3]; 0.0037 µM (active) in test [8]; 0.0093 µM (active) in test [4]; 0.0109 µM (active) in test [5]; 0.0332 µM (active) in test [7].
In the case of `O=C(O)Cc1cccc(OCCCN(Cc2cccc(C(F)(F)F)c2Cl)CC(c2ccccc2)c2ccccc2)c1`, the Potency result in [12], in [2], in [6] and in test [7] was “inactive” in each case. The Potency in test [3] was 14.8 µM (active); in test [8] it was 23.5 µM (active); in test [9], 23.5 µM (active); in [4], 6.62 µM (active); in test [5] it was 27.3 µM (active); in test [11] it was 23.5 µM (active). Further, the Potency in test [10] was 19.2 µM (active).
For the compound `CN(C)CCOc1ccc(-c2nc(-c3ccc4c(c3)CCC4=NO)c(-c3ccncc3)[nH]2)cc1`, the Potency result in test [1], in [2] and in test [11] was “inactive” in each case. Moreover, the Potency in test [8] is 23.5 µM (active); in [9], 18.7 µM (active); in test [7], 23.5 µM (active); in [10], 24.1 µM (active).
Consider `N#Cc1ccc(Oc2ccc3c(c2)COB3O)cc1`, for which the Potency entry in [1], in test [3], in [9], in test [6] and in [7] was “inactive” each time. The Potency in test [4] was 14.8 µM (active).
With `CO[C@H]1/C=C\O[C@@]2(C)Oc3c(C)c(O)c4c(O)c(c5c(nc6cc(C)ccn65)c4c3C2=O)NC(=O)C(C)=CC=C[C@H](C)[C@H](O)[C@@H](C)[C@@H](O)[C@@H](C)[C@H](OC(C)=O)[C@H]1C`, the Potency result in test [1], in test [2], in [3], in test [8], in [9] and in [11] was “inactive” throughout. For the same compound, the Potency result in test [10] is “inactive”.
On to `CN(CC=CC#CC(C)(C)C)Cc1cccc2ccccc12`, for which the Potency result in test [1], in test [2], in [5], in test [6] and in test [10] was “inactive” throughout.
Regarding `C=CC(=O)Nc1cccc(Sc2nc(Nc3ccc(N4CCN(C)CC4)cc3)ncc2Cl)c1`, the Potency was 23.1 µM (active) in [1]; 2.35 µM (active) in test [3]; 1.48 µM (active) in test [9]; 2.64 µM (active) in [4]; 9.35 µM (active) in test [11]; 27.1 µM (active) in test [10].
In the case of `CC(=O)OCC(=O)[C@@]1(O)CC[C@H]2[C@@H]3CCC4=CC(=O)C=C[C@]4(C)[C@@H]3[C@@H](O)C[C@@]21C`, the Potency result in [12], in test [2], in test [3], in test [8], in [9] and in test [4] was “inactive” each time. Also, the Potency entry in test [5], in test [11], in [6], in test [7] and in test [10] was “inactive” throughout.
Consider `CC1=C[C@@H]2[C@@H]([C@@H](O)C[C@@]3(C)[C@H]2C[C@@H](C)[C@]3(O)C(=O)CO)[C@@]2(C)Cc3cnn(-c4ccccc4)c3C=C12`, for which the Potency in test [1] is 16.4 µM (active); in test [9], 18.7 µM (active); in [11], 23.5 µM (active); in test [7] it was 29.6 µM (active). In test [6], the Potency entry is “inactive”.
Regarding `O=C(c1ccc(F)c(F)c1Nc1ccc(I)cc1F)N1CC(O)([C@H]2CCCCN2)C1`, the Potency in [1] is 20.9 µM (active); in test [8] it was 4.69 µM (active); in test [9] it was 0.0235 µM (active); in [4] it was 1.48 µM (active); in test [5] it was 1.09 µM (active); in test [11], 1.66 µM (active). Also, the Potency is 14.8 µM (active) in test [6], 1.87 µM (active) in test [7] and 6.07 µM (active) in test [10]. In addition, the Potency result in [2] was “inactive”.
Consider `Cc1cc(-c2ncc(CC(=O)Nc3ccc(-c4cnccn4)cn3)cc2C)ccn1`, for which the Potency entry in test [12], in test [2], in test [8] and in test [6] was “inactive” in each case. Further, in test [4], the Potency was 16.6 µM (active).
